# Shown are actives, neighbours in structure and some others; about 21% of the full set was active somewhere.
# HCV inh: qHTS Assay for Inhibitors of Hepatitis C Virus (HCV) | actives 3.4% (n = 340,000) | Potency, µM (top dose mostly 41.8 µM), for inactives: at the highest dose activity change, negative = inhibition, most hits filed as inhibitors | AID 651820, 2012 | Huh7.5.1 HCVcc-Cre infection, luciferase reporter, 44 h; further: potency means the concentration at half of the fitted maximal effect; on the % scale 0 is the no-effect control and ±100 the full control effect
#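 HCVcc-Cre virus at an moi near 0.5 was added right after compound to cells cultured 4 h from seeding (1,000 cells/well). Luciferase activity was determined 44 h later, 15 min after substrate addition at RT.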
# Pf growth 96h: Primary qHTS for delayed death inhibitors of the malarial parasite plastid, 96 hour incubation; actives 6.9% (n = 320,000); Potency, µM (series often up to 28.7 µM), inactives show at the top dose activity change, negative = inhibition, most hits filed as inhibitors; P. falciparum luciferase reporter growth, 96 h; further: potency means the concentration at half of the fitted maximal effect; on the % scale 0 is the no-effect control and ±100 the full control effect
#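 P. falciparum expressing integrated firefly luciferase grown in erythrocytes (2% hematocrit, 0.05% parasitemia final) with compounds for 96 hours at 37 C, 5% CO2. Growth inhibition read as loss of luminescence after adding luciferase detection reagent.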
# HCMV inh: qHTS Assay for inhibitors of the human cytomegalovirus (HCMV); actives 4.5% (n = 410,000); AID 1259415, 2018; HFF cells, HCMV-luciferase reporter, 72 h; hits give low values; activity change, negative = inhibition, % at 57.5 µM; in the data active means activity change below about -60%; inconclusive means no clear call, values can overlap the other calls; inactive means above about -39%; further: on the % scale 0 is the no-effect control and ±100 the full control effect
#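 Two compound doses tested in HFFs infected with HCMV-luciferase, MOI 1 PFU/cell, 72 h at 37C. Lysate luminescence read with OneGlo; data normalized against buffer-only and 10uM Salinomycin inhibitor controls.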
# Cycloheximide cs: Cycloheximide Counterscreen for Small Molecule Inhibitors of Shiga Toxin. cell reporter, cycloheximide protein synthesis inhibition counterscreen. max response, %. actives 12% (n = 300,000); in the data active means max response mostly above about 13%, no sharp cut-off; inactive means mostly below about 14%; further: read at 38.3 µM for the half of the compounds with a filed dose; 0% is about no effect
# Pf growth 48h: Primary qHTS for delayed death inhibitors of the malarial parasite plastid, 48 hour incubation | Potency, µM (series often up to 28.7 µM), for the others: top-dose activity change, negative = inhibition, actives largely listed as inhibitors | P. falciparum luciferase growth in erythrocytes, 48 h | actives 5.9% (n = 310,000); further: potency means the concentration at half of the fitted maximal effect; on the % scale 0 is the no-effect control and ±100 the full control effect
#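 In quantitative HTS format, infected erythrocytes bearing luciferase-reporter parasites were treated for a single generation at 37 C. Luminescence after adding detection reagent served as the growth measure.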
# Shiga inhibitor: A qHTS for Small Molecule Inhibitors of Shiga Toxin; Vero cells, Shiga toxin protein synthesis inhibition reporter; inhibition, % at 38.7 µM; actives 9.2% (n = 290,000); AID 2315, 2010; in the data active means inhibition mostly above about 28%, no sharp cut-off; inactive means mostly below about 43%; further: 0% is about no effect
# * hit, by the source's call; ? = inconclusive; . = not tested or not shown; + = active, no number; ! = not confirmed by another sample; [ ] = another dose, or the depositor's remark. Unless noted, the call rests on the fitted dose curve; in most records, active means well fitted inhibition curve with a large enough effect; inconclusive means small, poorly fitted or top-dose-only effect, or another doubt; inactive means no such curve, though single readings can be large or run the other way.
SMILES,HCV inh,Pf growth 96h,HCMV inh,Cycloheximide cs,Pf growth 48h,Shiga inhibitor
COc1ccccc1S(=O)(=O)Cc1ccc(C(=O)NCc2cccs2)o1,16%,.,1,-3,0.83µM*,-8
O=S1(=O)CCOC[C@H](Cc2ccccc2)N1Cc1cccc(C(F)(F)F)c1,?,.,-12,.,.,.
Cc1ccccc1OCCCC(=O)Nc1ccc2c(c1)OCO2,?,21%,8,32*,8%,+
Cc1nc2ccccn2c1C(=O)N/N=C/c1ccc([N+](=O)[O-])o1,?,2.1µM*,-74*,15,?,44
c1ccc(-c2nccc(-c3ccc4c(c3)OCO4)n2)cc1,?,39%,41,55*,117%,70*
CCN1CCc2nc(NC(=O)Cc3ccc4c(c3)OCCO4)sc2C1,?,-13%,-12,8,?,17
CCCNC(=O)c1noc2c1CCc1cc(OC)ccc1-2,?,-25%,82,48*,432%,71*
CCN(CC)CCN1C(=O)c2ccccc2NC1c1ccc(F)cc1 (stereo not drawn),-18%,?,20,-3,?,-2
COc1cc2c(cc1OC)CN(C(=O)c1ccc3[nH]c(C)c(C)c3c1)CC2,-29%,-42%,16,-1,26%,-10
CC(=O)c1ccccc1NC(C(=O)NC(C)(C)CC(C)(C)C)C1CC1 (stereo not drawn),.,.,-13,.,.,.
Cc1cc(Br)ccc1SCC(=O)OC/C(O)=C(\C#N)c1nc2ccccc2[nH]1,7%,-14%,-84*,-2,-1%,-7
CCOC(=O)CS(=O)(=O)c1nc(-c2ccc(F)cc2)cc(C(F)(F)F)n1,10µM*,.,.,-7,5%,-5
CCOC(=O)c1c(NC(=O)c2ccc(Br)o2)sc(C)c1CC,?,163%,-17,-2,25%,34
COc1cc(/C=N/NC(=O)CC#N)ccc1Oc1nc(Cl)ncc1F,?,?,11,-3,-3%,.
CN(Cc1ccccc1)C(=O)N[C@@H](Cc1ccccc1)C(=O)O,2%,-3%,-11,-2,13%,-6
CC(C)Nc1nc2c(-c3cccc(Br)c3)nnn2c2ccccc12,.,.,68,.,.,.
COc1ccccc1N(CC(=O)NCc1ccccn1)S(C)(=O)=O,1%,?,-66*,-2,-25%,-10
c1ccc(-c2noc(-c3ccc4c(c3)OCO4)n2)nc1,?,.,-81*,-1,-34%,-12
C=CCNc1oc(-c2ccc(OCC)cc2)nc1C#N,?,71%,-18,15*,?,63*
O=C(CNC1CCN(Cc2ccccc2)CC1)Nc1ccc(S(=O)(=O)N2CCCCC2)cc1,-9%,?,?,-1,?,3
COc1ccc(OC)c(CN2CCN(C(=O)c3cccc(S(=O)(=O)Nc4ccc(F)cc4)c3)CC2)c1,?,.,-12,.,.,.
Cc1ccc(NC(=O)c2cc(-c3cccc(O)c3)on2)cc1C,?,-37%,12,47*,.,78*
CCn1c(/C=C/c2ccccc2C)nc2ccccc2c1=O,-20%,-15%,-24,19*,1%,51*
Cc1ccccc1OCc1nnc(SCc2cc(=O)c3cccc(F)c3[nH]2)n1C,.,.,-8,.,.,.
Cc1cccnc1-n1c(-c2ccco2)nc2ccccc2c1=O,7%,116%,16,-4,0%,7
SMILES,HCV inh,Pf growth 96h,HCMV inh,Cycloheximide cs,Pf growth 48h,Shiga inhibitor
CCc1ccc(NC(=O)CSc2nc(=O)n(CCCN3CCOCC3)c3c2CCCC3)cc1,-2%,?,-9,.,9.3µM*,.
Cc1onc(-c2ccccc2)c1C(=O)N/N=C/C(Br)=C/c1ccccc1,?,14%,-70*,-1,-9%,-4
CC(=O)/C(=C/Nc1ccc(Oc2ccccc2)cc1)c1ccccc1,5%,?,-77*,11,0%,-3
Cn1c(SCc2ccccc2Cl)nc(=O)c2c1NC(=O)CC2c1cc(F)ccc1F (stereo not drawn),.,.,3,.,.,.
COc1ccc(-c2noc3c2-c2nc(-c4ccccc4F)sc2CC3)cc1,?,11%,-16,-4,15%,-2
COc1ccccc1OC(C)C(=O)Nc1ccc2c(c1)OCCO2 (stereo not drawn),18%,4%,-3,19*,23%,25
O=C1NCCOC(=O)[C@@H](Cc2ccc(F)cc2)CC/C=C/C[C@H]1CC(=O)N(CCO)Cc1ccccc1,11µM*,.,-33,.,.,.
COc1cc(NC(=O)C/C(C)=N/NC(=O)C2CCCCC2)c(OC)cc1Cl,1%,?,20,-1,-1%,7
Cc1[nH]c2c(ccc3ccccc32)c1C1C(CCN)C1(C)C (stereo not drawn),?,.,-11,-2,10µM*,-15
Cc1ccc(/C=C/c2nc3ccccc3c(=O)n2CCc2ccccc2)cc1,?,?,?,9,-19%,23
Clc1ccc(-c2csc(N/N=C/c3ccc4c(c3)OCO4)n2)cc1,?,?,-34,2,?,-14
COc1ccc(N2CCC[C@@H]2/C=C/C(=O)OC(C)(C)C)cc1,.,.,24,.,.,.
COc1ccc(NC(=O)c2cc(-c3ccco3)on2)cc1OC,11µM*,49%,-3,17,40%,28
Cc1ccc(NC(=S)NC2CCCCC2)cc1S(=O)(=O)N(C)C,?,7%,?,32*,-21%,125*
O=C(NC(=S)NCc1ccc2c(c1)OCO2)c1ccccc1,1%,71%,10,-2,6%,-3
Cc1cc(S(=O)(=O)N2CCCc3ccccc32)ccc1-n1cnnn1,1%,22%,-24,-2,4%,1
NC(=O)CC(NC(=O)c1ccc(Br)cc1)c1ccc(N2CCCCCCC2)c([N+](=O)[O-])c1 (stereo not drawn),?,2.9µM*,-18,-2,20%,-3
CCOC(=O)Cn1c(=O)cc(-c2ccccc2)c2c(C)nn(C)c21,.,.,8,.,.,.
COc1ccc(Cc2nc3ccc(C(=O)NCc4cc(C)no4)cc3o2)cc1,.,115%,3,57*,?,66*
Cc1[nH]c2ccccc2c1/C=N\NC(=O)CNc1ccc2c(c1)OCO2,13%,-11%,33,13,20%,-23
COc1ccc(C)c2sc(N(CCCN(C)C)C(=O)c3ccc4c(c3)OCCO4)nc12,?,8.3µM*,-11,.,9.3µM*,.
CC(=O)c1c(C)nc(C)nc1NC(=O)Cc1ccccc1,9%,22%,40,-3,-6%,-8
COc1ccccc1-c1noc(-c2ccc(N(C)Cc3ccccc3)c([N+](=O)[O-])c2)n1,.,.,9,.,.,.
O=C(CNC(=S)N(Cc1ccccc1Cl)C1CCCC1)NCCN1CCOCC1,17%,38%,4,-2,10µM*,19
